The record followed here is PubChem BioAssay (NCI).

Molecules are shown by their SMILES. The panel holds about 83,000 compounds, 20% with a hit somewhere; the sample as a whole holds those more often.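 A percent growth of 40 corresponds to 60% growth inhibition; 0 means no net growth; -100 means all cells died. Active threshold: below 10.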 Unmarked numbers belong to inactive results. Active and inactive are the calls of the source.

Holding throughout (experiment): NCI-60 one-dose screen, 48 h (100 = growth as untreated, 0 = no growth, -100 = all killed)
Conditions in all cases: 10 µM unless noted

The test system of assay [1] is SR leukemia.
Assay [2] deals with RPMI-8226 leukemia.
The test system of assay [3] is OVCAR-8 ovarian.
Assay [4] relates to OVCAR-5 ovarian.
The test system of assay [5] is OVCAR-4 ovarian.
Assay [6] deals with SK-OV-3 ovarian.
The subject of assay [7] is IGROV1 ovarian.
The test system of assay [8] is OVCAR-3 ovarian.
Assay [9] relates to NCI/ADR-RES ovarian.

In the case of `C=CCNCCC#N`, the growth was 89.7% in assay [1]; 101% in assay [2]; 96.8% in [3]; 108% in assay [4]; 106% in [5]; 103% in [6]. Also, the growth in assay [7] was 108%; in assay [8] it was 114%; in [9] it was 117%.
Consider `O=CN/N=C/c1ccc(Cl)c([N+](=O)[O-])c1`, for which the growth in assay [1] was 39.9%; in assay [2] it was 15.6%; in assay [3], 18.1%; in [4], 31%; in assay [5], 49.6%; in [6], 46.9%. The values for the growth in assay [7], in assay [8] and in assay [9] were 16.9%, 18.1% and 107%, respectively.
`CCC(C)CC(N)O` (stereo not given): the growth is 105% in assay [1]; 111% in [2]; 107% in assay [3]; 99.9% in [4]; 109% in assay [5]; 111% in [6]. The growth in assay [7] is 118%; in [8], 110%; in [9], 109%.
Regarding `O=C(Nc1ccc(Cl)c(Cl)c1)O/N=C\c1c(Cl)ccc([N+](=O)[O-])c1Cl`, the growth in assay [1] is -23.7% (active); in assay [2] it was -52.7% (active); in assay [3], 8% (active); in [4] it was 12.1%; in [5], -65.8% (active); in assay [6] it was 61.3%. Moreover, the growth was -45.8% (active) in assay [7], -99.3% (active) in [8] and 16.5% in assay [9].
With `NC(N)=N/N=C/c1cccc(Br)c1`, the growth is 104% in [1]; 95.3% in assay [2]; 110% in assay [3]; 104% in assay [4]; 91.6% in [5]; 91.4% in assay [6]. Also, the growth in assay [7] was 86.4%; in [8], 99.8%; in assay [9], 103%.
On to `O=C1C=C(OCC=C(C(F)(F)F)C(F)(F)F)c2ccccc2C1=O`, for which the growth in assay [1] is -19.7% (active); in assay [2], -38.7% (active); in [3], -22.8% (active); in assay [4], 96.3%; in assay [5], -7.2% (active); in assay [6] it was 59.8%. Further, the growth in [7] was -12.4% (active); in [8] it was -19.9% (active); in [9], 28.6%.
Consider `N#CC1=C(N2CCOCC2)NC2c3ccccc3Sc3ccccc3N2C1=N` (stereo not given), for which the growth in [1] is 119%; in assay [2] it was 106%; in assay [3] it was 98.7%; in [4], 109%; in assay [5], 109%; in [6], 81.7%. Besides, the growth in assay [7] is 79.1%; in assay [8], 103%; in assay [9] it was 89.9%.
As for `CCCCS(=O)(=O)c1cc(Nc2ccc(O)c3c2C(=O)c2ccccc2C3=O)ccc1C`, the growth is 58.6% in assay [1]; 80.9% in assay [2]; 86.6% in assay [3]; 78.5% in [4]; 78.9% in [5]; 87.8% in assay [6]. For the same compound, the growth is 81.8% in assay [7], 46.4% in [8] and 82.2% in [9].
Take `CSCc1ncc(-c2ccc(C(F)(F)F)cc2)c(NC2CCCCCC2)n1`: the growth in assay [1] is 13.4% [25 µM]; in assay [2] it was 3.14% [25 µM] (active); in assay [3], 75.1% [25 µM]; in [4], 97% [25 µM]; in assay [5] it was 83% [25 µM]; in assay [6] it was 97.9% [25 µM]. In addition, the results for the growth in [7], in [8] and in assay [9] were 81.2% [25 µM], 39.4% [25 µM] and 74.9% [25 µM], respectively.
As to `COC(=O)[C@H](Cc1cn(C)cn1)NC(=O)[C@H](CC(=O)OCc1ccccc1)NC(=O)Nc1cc(C(F)(F)F)cc(C(F)(F)F)c1`, the growth in assay [1] was -46.4% [100 µM] (active); in [2] it was -65.4% [100 µM] (active); in [3] it was -77.4% [100 µM] (active); in assay [4] it was -93.2% [100 µM] (active); in assay [5] it was -78% [100 µM] (active); in [6] it was -100% [100 µM] (active). The growth in [7] is -82.4% [100 µM] (active); in assay [8] it was -99% [100 µM] (active); in assay [9], -28.4% [100 µM] (active).
As for `CCOc1ccccc1/C=N\N=C(N/N=C/c1ccccc1OCC)N/N=C/c1ccccc1OCC`, the growth in assay [1] was 15.7%; in [2] it was 18.8%; in [3] it was 18.4%; in [4] it was 13.9%; in assay [5] it was 7.81% (active); in [6], 2.98% (active). In addition, the growth in [7] was 21%; in assay [8], -19.7% (active); in assay [9] it was 6.36% (active).
For the compound `CC(=O)OCC(=O)[C@@]1(O)[C@H](C)C[C@H]2[C@@H]3C=C(C)C4=Cc5c(cnn5-c5ccc(F)cc5)C[C@]4(C)[C@H]3[C@@H](O)C[C@@]21C`, the growth is 0.104% (active) in assay [1]; -16.8% (active) in assay [2]; 32.7% in assay [3]; 16.9% in [4]; 38.8% in assay [5]; 23.9% in [6]. For the same compound, the figures for the growth in assay [7], in assay [8] and in [9] were 16%, -20% (active) and 18.6%, respectively.
Regarding `CCCCCN1CCN(C(CC(=O)c2ccccc2)C(=O)c2ccccc2)CC1` (stereo not given), the growth in assay [1] is 0.154% (active); in [2] it was 12.6%; in [3], 101%; in assay [4] it was 110%; in assay [5], 107%; in [6], 102%. For the same compound, the figures for the growth in assay [7], in assay [8] and in [9] were 57.8%, 55.3% and 99%, respectively.
`O=C(/C=C/c1ccc(Cl)cc1)c1ccc(Cl)cc1`: the growth in assay [1] was 9.81% (active); in assay [2] it was 13.7%; in [3] it was 106%; in [4] it was 104%; in [5], 106%; in assay [6], 104%. The growth in assay [7] is 88.1%; in assay [8], 89.7%; in [9], 99.3%.
Take `CCOC1=C(Cl)C(=O)C(OCC)=C(Cl)C1=O`: the growth in [1] is 87.7%; in assay [2] it was 105%; in [3], 104%; in assay [4], 110%; in [5] it was 105%; in assay [6], 93.5%. The growth in assay [7] was 99.1%; in assay [8], 105%; in [9], 100%.
